# Laboratory results: PubChem BioAssay (NCI)
# “And” between values parts separate entries of the source, which are not always exact repeats. Equal values may be shown once. About 83,000 compounds went through this panel and 20% of them were active in at least one assay; those are over-represented in the sample as a whole.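 Interpretation: 100, growth as untreated; towards 0, rising growth inhibition; 0, no net growth; 0 to -100, cell death. Compounds scoring below 10 were considered active.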 The source made the active and inactive calls.
# System: NCI-H23 lung
# Assay: NCI-60 one-dose screen, 48 h (100 = growth as untreated, 0 = no growth, -100 = all killed)
# Settings: 10 µM unless noted
row,Structure (SMILES),growth
1,CC(=O)Nc1cccc2c1CCCC2,98% (inactive) and 96.3% (inactive)
2,Clc1ccc(SSc2ccc(Cl)cc2)cc1,94.1% (inactive) and 85.5% (inactive)
3,Cc1nnc(NC/C=C/c2ccccc2)s1,98.5% (inactive) and 2.04% (active)
4,Cc1cccc(/C=C\C(=O)c2ccccc2)c1,93.5% (inactive) and 101% (inactive)
5,COC(=O)[C@H]1CCCN1C(=O)C1CCCN1C(=O)[C@@H](Cc1ccccc1)NC(=S)Nc1cc(C(F)(F)F)cc(C(F)(F)F)c1 (some centres not stated),108% (inactive) and 96.5% (inactive)
6,CNc1cc(-c2cccc(OC(F)(F)F)c2)nc2ccc(N3CCCC3)cc12,66.5% (inactive) and 6.85% (active) and 8.59% (active)
7,O=[N+]([O-])c1ccc(-n2[nH]nnc2=S)cc1,98.5% (inactive)
8,O=[N+]([O-])c1ccc(Oc2ccccc2)cc1,95.7% (inactive) and 105% (inactive)
9,CC(C(=O)O)n1cc(C#N)c(=O)[nH]c1=O (configuration not stated),108% (inactive) and 111% (inactive)
10,CNC(=O)c1cc(Oc2ccc(NC(=O)Nc3ccc(Cl)c(C(F)(F)F)c3)cc2)ccn1,-10.2% (active) and -19.9% (active)
11,COc1ccc(/C(C#N)=C/c2ccccn2)cc1,98% (inactive) and 102% (inactive)
12,Nc1n[nH]c(=S)n1-c1ccc(Cl)cc1,95.9% (inactive)
13,CCOC(=O)C(C(=O)OCC)C(c1ccccc1)N1CCN(c2ccccc2)CC1 (configuration not stated),107% (inactive) and 114% (inactive)
14,OCCN1CCN(CCO)CC1,95.3% (inactive) and 99.7% (inactive) and 110% (inactive)
15,CC1=C(/C=C/C(C)=C/C=C/C(C)=C/C=N/NC(=S)NC(=S)N/N=C/C=C(C)/C=C/C=C(C)/C=C/C2=C(C)CCCC2(C)C)C(C)(C)CCC1,-27.2% (active) and -49.8% (active)
16,NC(=O)NO,102% (inactive) and 62.3% (inactive)
17,CN(Cc1ccccc1)Cc1ccccc1,96.6% (inactive)
18,O=C(Cc1cccc2ccccc12)N/N=C/c1ccc2c(c1)CCC2,88.5% (inactive)

row,Structure (SMILES),growth
1,O=C(CN1CCN(c2cc3c(cc2F)c(=O)c(C(=O)O)cn3C2CC2)CC1)Nc1ccc(Cl)cc1,94.5% (inactive) and 87.5% (inactive)
2,CCN(CC)CCC(CNc1c2ccc([N+](=O)[O-])cc2nc2cc(OC)c(OC)cc12)c1ccccc1 (configuration not stated),-86.4% (active) and -71.3% (active)
3,CN(C)c1ccc2nc3ccc(N)cc3[n+](-c3ccccc3)c2c1,10.4% (inactive) and 20.6% (inactive)
4,O=C(/C=C/c1ccccn1)c1ccccc1O,73.9% (inactive) and 81.3% (inactive)
5,CCCCCN(CCCCC)CC(O)c1cc2c(c3ccccc13)CCCC2 (configuration not stated),31.5% (inactive) and 40.8% (inactive)
6,O=C(Nc1ccc(Br)cc1)c1cc(Br)ccc1O,0.675% (active) and -16.7% (active)
7,Clc1ccc(NC(Nc2ccc(Cl)cc2)C(Cl)(Cl)Cl)cc1,78.1% (inactive) and 96.5% (inactive)
8,NC(=S)N/N=C(\c1ccc(Br)cc1)C1CC1,94.2% (inactive) and 87.9% (inactive)
9,CC[N+](CC)(CC(=O)Nc1c(C)cccc1C)Cc1ccccc1,85.4% (inactive) and 99.4% (inactive)
10,NS(=O)(=O)c1cc2c(cc1Cl)NC(C(Cl)Cl)NS2(=O)=O (configuration not stated),120% (inactive) and 106% (inactive)
11,CC(=O)c1ccccc1O,103% (inactive) and 97.7% (inactive)
12,Cc1n[nH]c(=O)n(/N=C\c2c[nH]c3ccccc23)c1=O,102% (inactive)
13,COc1cc2c(c(OC)c1OC)-c1ccc(OC)c(=O)cc1[C@@H](NC(C)=O)CC2,24.4% (inactive) and 29.4% (inactive) and 12.6% (inactive)
14,O[C@H](c1cc(C(F)(F)F)nc2c(C(F)(F)F)cccc12)[C@@H]1CCCCN1,79.2% (inactive) and 77.8% (inactive)
15,COc1cc2nc(N3CCN(C(=O)C4COc5ccccc5O4)CC3)nc(N)c2cc1OC (configuration not stated),90.1% (inactive) and 99% (inactive) and 101% (inactive)
16,COc1ccc(-c2cn[nH]c2-c2cc(OC)c(OC)c(OC)c2)cc1N,22.5% (inactive) and 28.3% (inactive)
17,CC1CCCC(=O)O1 (configuration not stated),104% (inactive) and 97.1% (inactive)
18,CCNC(=O)Nc1ccc(-c2nc3c(c(N4CCOC[C@@H]4C)n2)CCN(C2COC2)C3)cc1,50.8% (inactive) and 20.1% (inactive)

# System: NCI-H226 lung
# Assay: as above
# Settings: 10 µM unless noted
row,Structure (SMILES),growth
1,CC(=O)Nc1cccc2c1CCCC2,98.9% (inactive) and 98.7% (inactive)
2,Clc1ccc(SSc2ccc(Cl)cc2)cc1,104% (inactive) and 79.5% (inactive)
3,Cc1nnc(NC/C=C/c2ccccc2)s1,106% (inactive) and 102% (inactive)
4,Cc1cccc(/C=C\C(=O)c2ccccc2)c1,111% (inactive) and 95.5% (inactive)
5,COC(=O)[C@H]1CCCN1C(=O)C1CCCN1C(=O)[C@@H](Cc1ccccc1)NC(=S)Nc1cc(C(F)(F)F)cc(C(F)(F)F)c1 (some centres not stated),105% (inactive) and 87.6% (inactive)
6,CNc1cc(-c2cccc(OC(F)(F)F)c2)nc2ccc(N3CCCC3)cc12,94.6% (inactive) and 68.5% (inactive) and -35.2% (active)
7,O=[N+]([O-])c1ccc(-n2[nH]nnc2=S)cc1,107% (inactive)
8,O=[N+]([O-])c1ccc(Oc2ccccc2)cc1,103% (inactive)
9,CC(C(=O)O)n1cc(C#N)c(=O)[nH]c1=O (configuration not stated),93.3% (inactive) and 94.8% (inactive)
10,CNC(=O)c1cc(Oc2ccc(NC(=O)Nc3ccc(Cl)c(C(F)(F)F)c3)cc2)ccn1,-17.8% (active) and -23.1% (active)
11,COc1ccc(/C(C#N)=C/c2ccccn2)cc1,95.9% (inactive) and 128% (inactive)
12,Nc1n[nH]c(=S)n1-c1ccc(Cl)cc1,93.9% (inactive)
13,CCOC(=O)C(C(=O)OCC)C(c1ccccc1)N1CCN(c2ccccc2)CC1 (configuration not stated),112% (inactive) and 96.9% (inactive)
14,OCCN1CCN(CCO)CC1,107% (inactive) and 97.5% (inactive)
15,CC1=C(/C=C/C(C)=C/C=C/C(C)=C/C=N/NC(=S)NC(=S)N/N=C/C=C(C)/C=C/C=C(C)/C=C/C2=C(C)CCCC2(C)C)C(C)(C)CCC1,-66.4% (active) and -86.6% (active)
16,NC(=O)NO,106% (inactive) and 74.1% (inactive)
17,CN(Cc1ccccc1)Cc1ccccc1,94.1% (inactive)
18,O=C(Cc1cccc2ccccc12)N/N=C/c1ccc2c(c1)CCC2,97.3% (inactive)

row,Structure (SMILES),growth
1,O=C(CN1CCN(c2cc3c(cc2F)c(=O)c(C(=O)O)cn3C2CC2)CC1)Nc1ccc(Cl)cc1,80.1% (inactive) and 96.7% (inactive)
2,CCN(CC)CCC(CNc1c2ccc([N+](=O)[O-])cc2nc2cc(OC)c(OC)cc12)c1ccccc1 (configuration not stated),-65.3% (active) and -61.1% (active)
3,CN(C)c1ccc2nc3ccc(N)cc3[n+](-c3ccccc3)c2c1,54.7% (inactive) and 72.4% (inactive)
4,O=C(/C=C/c1ccccn1)c1ccccc1O,93.2% (inactive) and 97.3% (inactive)
5,CCCCCN(CCCCC)CC(O)c1cc2c(c3ccccc13)CCCC2 (configuration not stated),69.8% (inactive) and 53.2% (inactive)
6,O=C(Nc1ccc(Br)cc1)c1cc(Br)ccc1O,18.2% (inactive) and -33.2% (active)
7,Clc1ccc(NC(Nc2ccc(Cl)cc2)C(Cl)(Cl)Cl)cc1,107% (inactive) and 96.8% (inactive)
8,NC(=S)N/N=C(\c1ccc(Br)cc1)C1CC1,96.7% (inactive) and 87.6% (inactive)
9,CC[N+](CC)(CC(=O)Nc1c(C)cccc1C)Cc1ccccc1,87% (inactive) and 97.8% (inactive)
10,NS(=O)(=O)c1cc2c(cc1Cl)NC(C(Cl)Cl)NS2(=O)=O (configuration not stated),108% (inactive) and 99.3% (inactive)
11,CC(=O)c1ccccc1O,102% (inactive) and 81.7% (inactive) and 104% (inactive)
12,Cc1n[nH]c(=O)n(/N=C\c2c[nH]c3ccccc23)c1=O,103% (inactive)
13,COc1cc2c(c(OC)c1OC)-c1ccc(OC)c(=O)cc1[C@@H](NC(C)=O)CC2,33.9% (inactive) and 13.1% (inactive) and 31% (inactive)
14,O[C@H](c1cc(C(F)(F)F)nc2c(C(F)(F)F)cccc12)[C@@H]1CCCCN1,93.5% (inactive) and 58.9% (inactive)
15,COc1cc2nc(N3CCN(C(=O)C4COc5ccccc5O4)CC3)nc(N)c2cc1OC (configuration not stated),96.2% (inactive) and 96.7% (inactive) and 99.9% (inactive)
16,COc1ccc(-c2cn[nH]c2-c2cc(OC)c(OC)c(OC)c2)cc1N,69.4% (inactive) and 50.2% (inactive)
17,CC1CCCC(=O)O1 (configuration not stated),93.3% (inactive) and 101% (inactive)
18,CCNC(=O)Nc1ccc(-c2nc3c(c(N4CCOC[C@@H]4C)n2)CCN(C2COC2)C3)cc1,19.7% (inactive) and -3.42% (active)
